Source: PubChem BioAssay (NCI)
The panel holds about 83,000 compounds, 20% with a hit somewhere; the sample as a whole holds those more often.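 Activity criterion: percent growth below 10, measured after cells in 96-well plates were exposed to a single compound concentration for 48 hours.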 Activity calls are given as the source filed them.

Each compound was assayed on HL-60(TB) leukemia (assay: NCI-60 one-dose screen, 48 h (100 = growth as untreated, 0 = no growth, -100 = all killed)). Settings: 10 µM unless noted.

| Compound | growth |
| --- | --- |
| N#C/C(=C\c1ccc(Cl)cc1Cl)C(=O)Nc1ncc(Cc2ccc(Cl)c(Cl)c2)s1 | 98.8% (inactive) |
| O=C1Nc2ccc(F)cc2C12Nc1cc(Cl)ccc1S2 (stereo not given) | 65.5% (inactive) |
| Cc1c(O)cc(-c2cnc(N/N=C\c3ccc(Cl)cc3)s2)c(O)c1C | -3.05% (active) |
| N#Cc1nc(-c2cccc(Br)c2)cc(-c2ccc(Nc3nc(N4CCCCC4)nc(N4CCCCC4)n3)cc2)c1N | -16.4% (active) |
| COc1ccc(-c2cnc(SCC(=O)Nc3ccc(-c4nc5ccccc5s4)cc3)n2-c2ccc(OC)cc2)cc1 | 106% (inactive) |
| c1cc2cccc3c4cccc5cccc(c(c1)c23)c54 | 109% (inactive) |
| O=C(CSc1nc2ccccc2c(=O)n1-c1ccccc1)Nc1ccc(C(=O)/C=C/c2ccc(Cl)cc2)cc1 | 99% (inactive) |
| Cc1ccc(/C=C(\C#N)n2nnc3cc(Cl)c(Cl)cc32)cc1 | 1.4% (active) |
| O=C(NCCN1CCOCC1)Nc1ccc(-c2cc3c(Nc4ccc(Oc5cccc(C(F)(F)F)c5)c(Cl)c4)ncnc3s2)cc1 | -25.6% (active) |
| CC(=O)Nc1ccc(NC(C)=O)c2c1C(=O)c1ccccc1C2=O | 154% (inactive) |
| COC(c1ccc2ccccc2c1)C(C)C(F)F (stereo not given) | 103% (inactive) |
| CCCCCCCCCCCCCCCCCC(=O)[O][Sn]([CH2]CCC)([CH2]CCC)[CH2]CCC | -18.5% (active) |
| Nc1c(Cl)cc([N+](=O)[O-])cc1Br | 101% (inactive) |
| O=Cc1[nH]c(Sc2ccccc2)c2ccccc12 | 12.1% (inactive) |
| Cc1cc2nc3c4cc([N+](=O)[O-])ccc4n(CCN(C)C)c3nc2cc1C | -4.06% (active) |
| O=C(Nc1ccc(Cl)cc1)C1=NCCCCN1 | 96.6% (inactive) |
| COc1cccc2c1C(=O)c1c(O)c3c(c(O)c1C2=O)C[C@@](O)(C(=O)COC(=O)c1cccnc1)C[C@@H]3OC1CC(N)C(O)C(C)O1 (stereo not given in full) | -27% (active) |
| Fc1ccc([I+]c2ccc(F)cc2)cc1 | 54.5% (inactive) |
| COc1ccc(-c2nn(-c3cccc(Cl)c3)cc2/C=C2\C(=N)N(c3ccccc3)N=C2N)cc1 | 9.27% (active) |
| C[C@@H]1N=C(c2ccc3ccccc3c2)Nc2nc3ccccn3c2C1=O | -6.75% (active) |

| Compound | growth |
| --- | --- |
| OCCN1CCCN(CCCN2c3ccccc3Sc3ccc(C(F)(F)F)cc32)CC1 | 45% (inactive) |
| O=C1/C(=C/c2ccc(OCc3ccccc3)cc2)Oc2cc(OCCN3CCCCC3)ccc21 | 80.9% (inactive) |
| Cc1cc(C)c(C(=O)c2cccs2)c(C)c1 | 98.3% (inactive) |
| O=C1Nc2ccc(Cl)cc2/C1=C/c1cccs1 | 98% (inactive) |
| COc1ccc(NC(=O)COCCOCCNC[C@@H]2C(=O)O[C@H]3[C@H]2CC/C(COC(=O)OC/C2=C/CC[C@@]4(C)O[C@H]4[C@H]4OC(=O)[C@@H](CN(C)C)[C@@H]4CC2)=C\CC[C@@]2(C)O[C@@H]32)c(O)c1C(N)=O | -48.2% (active) |
| CNC(=O)c1cc(Oc2cccc3nc(NC(=O)Nc4ccc(F)cc4F)ccc23)ccn1 | 81.8% (inactive) |
| CC(C)N(CCOC(=O)Nc1ccccc1Cl)C(C)C | 103% (inactive) |
| Brc1cccc(-c2cc(-c3ccc4c(c3)OCCCO4)[nH]n2)c1 | 47.7% [25 µM] (inactive) |
| Cc1nc(Nc2cccc(NC(=O)Nc3ccc(Cl)cc3)c2)c2ccccc2n1 | 78.6% (inactive) |
| C/C(=N\Nc1nc(C)cs1)c1cc2ccccc2o1 | 83.4% (inactive) |
| CC(=O)Nc1nccs1 | 103% (inactive) |
| COc1ccc(OC)c(/C=C/c2nnc(Nc3ccccc3)o2)c1 | 75.7% (inactive) |
| COc1ccc2nc(-c3ccc(Cl)cc3)cc(-c3nnc(SC/C(=N\O)c4ccccc4)n3-c3ccccc3)c2c1 | 55.4% (inactive) |
| COC(=O)c1ccc(C2Nc3ccc(S(=O)(=O)Nc4ccc(C)c(C)c4)cc3C3OCCC23)cc1 (stereo not given) | 59.3% (inactive) |
| CCOc1ccc(Nc2ccnc3cc(Cl)ccc23)cc1 | -25.6% (active) |
| CCCCC(=O)N/N=C/c1cc(I)cc(I)c1O | 4.46% (active) |
| COc1ccccc1NS(=O)(=O)c1ccc2oc(SC(C)C)nc2c1 | 53.6% (inactive) |
| CCCCOC(=O)c1cc(O)c(O)c(O)c1 | 24.7% (inactive) |
| O=C(NCc1ccco1)C1CN(c2ccc(Cl)cc2)N(c2ccc(Cl)cc2)C1=O (stereo not given) | 5.03% (active) |
| O=C(NOCCO)c1ccc2cncn2c1Nc1ccc(I)cc1F | 23.5% (inactive) |
